A short description of experiment [1]: Viability qHTS for spleen associated tyrosine kinase inhibitor (SYKi) naive MV4-11 cells (AID 1963823). Further: nearly all actives have a fitted effect of over 40% in size. The procedure, abridged: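 Seeding of 500 SYKi-naive MV4-11 cells per well onto pre-dispensed compounds preceded a 72 hr incubation at 37 C. Luminescent CellTiter-Glo signal, read after 10 min at room temperature, reflected viable cells.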
(In general: qHTS replaces the single test concentration by a dilution series.)

The nature of experiment [2]: Viability qHTS for spleen associated tyrosine kinase inhibitor (SYKi) drug resistant MV4-11 cells (AID 1963824). Further: nearly all actives have a fitted effect of over 35% in size. The essentials: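 CellTiter-Glo luminescence, read 10 min after reagent addition, reports viability after a 72 hr compound exposure. Cells are an MV4-11 line made resistant to SYK inhibition, seeded at 500 per well onto compound-containing plates.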

Structures are written as SMILES. “And” between values parts separate entries of the source, which are not always exact repeats. Identical values can stand only once. Records with an inconclusive call do not appear. Values without a mark were called inactive. The source made the active and inactive calls. The call rests on the fitted dose curve; in most records, active means well fitted cell-killing curve with a large enough effect; inconclusive means small, poorly fitted or top-dose-only effect, or effect the other way; inactive means no such curve, though single readings can be large or run the other way.
Potency means the concentration at half of the fitted maximal effect.

For `Cc1sc2c(c1C)C(c1ccc(Cl)cc1)=N[C@@H](CC(N)=O)c1nnc(C)n1-2`, the Potency in experiment [1] is 83.3 nM (active); in experiment [2] it was 82 nM (active) and 83.3 nM (active).
Regarding `CC(C)(C)c1cc(C(C)(C)C)c2c(c1)C(O)(C(F)(F)F)C(=O)O2` (configuration not stated), the Potency result in experiment [1] and in experiment [2] was “inactive” each time.
For `CC[C@H](C)[C@H](NC(=O)[C@H]1CCCCN1C)C(=O)N(COC(=O)CC(C)C)[C@H](C[C@@H](OC(C)=O)c1nc(C(=O)N[C@@H](Cc2ccc(O)cc2)C[C@H](C)C(=O)O)cs1)C(C)C`, the Potency in experiment [1] is 0.4 nM (active).
As for `C=CCN1CC[C@]23c4c5ccc(O)c4O[C@H]2[C@@H](O)CC[C@@]3(O)[C@H]1C5`, the Potency result in experiment [1] and in experiment [2] was “inactive” throughout.
For `FC(F)(F)c1cccc(C2=CCN(CCc3ccc4ccccc4c3)CC2)c1`, the Potency entry in experiment [1] is “inactive”.
Regarding `CCCSP(=O)(OCC)SCCC`, the Potency in experiment [1] was 16 nM (active).
Still for that read-out and setting: under `O=C(N[C@H]1CN2CCC1CC2)c1cc2cccc(Cl)c2s1` stands 14600 nM (active).
For `C/C=C(\C)C(=O)O[C@H]1CC2C(=C1C)[C@H]1OC(=O)[C@](C)(O)[C@]1(O)[C@H](OC(=O)CCC)C[C@@]2(C)OC(C)=O` (some centres not stated), the Potency in experiment [1] is 1780 nM (active); in experiment [2], 563 nM (active).
The like results for `CC[C@@H]1C[C@H]2CC[C@H](O2)[C@H](C)C(=O)O[C@@H](C)C[C@@H]2CC[C@@H](O2)[C@@H](C)C(=O)O[C@H](CC)C[C@H]2CC[C@H](O2)[C@H](C)C(=O)O[C@@H](C)C[C@@H]2CC[C@@H](O2)[C@@H](C)C(=O)O1` were, in that order, 30.6 nM (active) and 19.3 nM (active).
The matching figures for `CN1[C@H]2C[C@H](OC(=O)[C@H](CO)c3ccccc3)C[C@@H]1[C@@H](O)C2`: “inactive” and “inactive”.
The matching figures for `C/C=C(\C)C(O)C(C)/C=C(C)/C=C/C/C(C)=C/Cc1nc(OC)c(OC)c(O[C@@H]2O[C@@H](C)[C@H](O)[C@@H](O)[C@H]2O)c1C` (some centres not stated): 100 nM (active) and 252 nM (active).
As to `C[C@@H]1C[C@@H](O)[C@]2(O)O[C@@H]3C[C@@]4(C=O)C(CC[C@@H]5C4CC[C@]4(C)[C@@](O)(C6=CC(=O)OC6)CC[C@]54O)C[C@H]3OC2O1` (some centres not stated), the Potency in experiment [1] was 796 nM (active); in experiment [2], 709 nM (active).
The matching figures for `C=C(C)[C@@H]1[C@H]2OC(=O)[C@H]1[C@]1(O)C[C@H]3O[C@]34C(=O)O[C@H]2[C@]14C`: “inactive” and “inactive”.
The matching figures for `CC(=O)O[C@@H]1[C@@H](O)[C@H]2O[C@@H]3C=C(C)[C@@H](O)C[C@]3(CO)[C@]1(C)[C@]21CO1`: 321 nM (active) and 321 nM (active).
The matching figures for `CC1=CC(=O)[C@@H](O)[C@]2(C)C3[C@@H](O)[C@@H]4OC(=O)[C@@H]([C@H]4C)[C@]3(C)C(=O)C[C@@H]12` (some centres not stated): 904 nM (active) and 1010 nM (active).
With `CC/C=C/C=C/C1(C)OC(OC)=C(C(=O)C2C(C)C(=O)c3cc(OC)c(O)c(O)c3C2(C)O)C1=O` (configuration not stated), the Potency in experiment [1] and in experiment [2] was 10000 nM (active) throughout.
Turning to `CC1N=C(N)OC1c1ccccc1` (configuration not stated), the Potency result in experiment [1] and in experiment [2] was “inactive” throughout.
For `CCCCCCC(C)(C)c1cc(O)c2c(c1)OC(C)(C)C1CC=C(CO)C[C@H]21` (some centres not stated), the Potency is 1180 nM (active) in experiment [1] and 1660 nM (active) in experiment [2].
The matching figures for `C[C@H]1CCC[C@H](O)CCC/C=C/c2cc(O)cc(O)c2C(=O)O1`: 7310 nM (active) and 9200 nM (active).
The matching figures for `C=C(CO)C(=O)O[C@H]1CC(=C)[C@@H]2C[C@H](O)C(=C)[C@@H]2[C@H]2OC(=O)C(=C)[C@@H]21`: 1800 nM (active) and 1610 nM (active).
The matching figures for `Cc1cn(C[C@H](N)C(=O)O)c(=O)n(Cc2cc(-c3ccccc3)sc2C(=O)O)c1=O`: “inactive” and “inactive”.
As for `COC1CC(O[C@H]2CC[C@]3(C)C4CC[C@]5(C)[C@@H](C6=CC(=O)OC6)[C@@H](OC(C)=O)C[C@]5(O)C4CC[C@@H]3C2)OC(C)C1O` (some centres not stated), the Potency is 252 nM (active) in experiment [1] and 178 nM (active) in experiment [2].
The matching figures for `COC1CC(O[C@H]2CC[C@]3(C)C4CC[C@]5(C)[C@@H](C6=CC(=O)OC6)[C@@H](OC(C)=O)C[C@]5(O)C4CC[C@@H]3C2)OC(C)C1O[C@@H]1O[C@H](CO)[C@@H](O)[C@H](O)[C@H]1O` (some centres not stated): 306 nM (active) and 243 nM (active).
The like results for `C/C=C(\C)C(=O)OC1CC2C(C)(C)OC(=O)CC(OC(C)=O)C2(C)C2CC(OC(=O)C(C)C)C3(C)C(c4ccoc4)CC4OC43C12C` (configuration not stated) were, in that order, “inactive” and “inactive”.
`CO[C@@H]1[C@@H](O)[C@@H](O[C@H]2CC[C@]3(C=O)C4CC[C@]5(C)[C@@H](C6=CC(=O)OC6)CC[C@]5(O)[C@@H]4CC[C@H]3C2)O[C@@H](C)[C@H]1O[C@@H]1O[C@H](CO[C@@H]2O[C@H](CO)[C@@H](O)[C@H](O)[C@H]2O)[C@@H](O)[C@H](O)[C@H]1O` (some centres not stated): the results for the Potency in experiment [1] and in experiment [2] were 3900 nM (active) and 1380 nM (active), respectively.
The matching figures for `Cc1c(Cl)c(OCC(=O)N2CCN(C)CC2)nc2sc(C(=O)NC3CC3)c(N)c12`: “inactive” and “inactive”.
The like results for `COC1CC(O[C@H]2CC[C@@]3(C)C(CCC4C3CC[C@]3(C)C(C5=CC(=O)OC5)CCC43O)C2)OC(C)C1OC1OC(COC2OC(CO)C(O)C(O)C2O)C(O)C(O)C1O` (some centres not stated) were, in that order, 1230 nM (active) and 693 nM (active).
The like results for `CO[C@H]1C[C@H](O[C@H]2CC[C@]3(CO)[C@H]4CC[C@]5(C)[C@@H](C6=CC(=O)OC6)CC[C@]5(O)[C@@H]4CC[C@]3(O)C2)O[C@H](C)[C@H]1O` were, in that order, 100 nM (active) and 63.2 nM (active).

The values are drawn from PubChem BioAssay (NCATS).
